# eIF4E-4G inh: eIF4E/eIF4G interaction inhibition in translation initiation; inhibition, % at 21.7 µM; TR-FRET eIF4E-eIF4GI(517-606) binding, 2 h; AID 782; 220,000 tested, 0.37% active;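 active = inhibition above about 30%, limit read from the data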;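 also: 0% = full FRET control wells and 100% = background wells lacking eIF4GI fragment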
# eIF4H FP inh: inhibitors of RNA binding by human eIF4H. Q15056. 290,000 tested, 0.94% active. inhibition, % at 35 µM. eIF4H fluorescence polarization binding assay;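 also: calls also rest on retests at 20 µM and on dose response follow-up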
# PABP FP inh: blocks human PABP binding to poly(A) RNA. fluorescence polarization. calls only at 35 µM. 290,000 tested, 1% active;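 also: calls also rest on retests at 20 µM and on dose response follow-up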
# PABP1 MLLE inh: inhibitors of microRNA-mediated deadenylation, human PABP1 MLLE binding | GST-MLLE / FITC-PAM2 fluorescence polarization | inhibition, % at 20 µM | 360,000 tested, 0.36% active; in the data active = inhibition above about 35%, passing the limit was not always enough;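 also: plate controls were DMSO wells with GST-MLLE for no effect and wells lacking GST-MLLE protein for full effect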
# PERK inhibitor: blocks human PERK kinase; 220,000 tested, 0.17% active; inhibition, % at 5.6 µM; Q9NZJ5; CHO PERK-DD fusion, SEAP luminescence translation reporter;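 active = inhibition above the mean inhibition of all tested compounds plus 3 SD, set separately per screening campaign, cut at about 2.9% in these data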;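 also: PERK kinase domain activated by AP20187 dimerizer at 100 nM; 0% = DMSO with dimerizer and 100% = rapamycin at 8.4 µM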
# * = called active by the depositor; i = inactive; ? = inconclusive; . = not tested or not shown; + = active, no number; ! = a repeat was not active; [ ] = another dose, or the depositor's remark. Only some compounds are listed: those with a hit (about 1.6% of all), similar ones and a draw of the others. Unless noted, no rule for the calls is given here.
SMILES,eIF4E-4G inh,eIF4H FP inh,PABP FP inh,PABP1 MLLE inh,PERK inhibitor
CCn1c(=O)c2c3c(sc2n2c(=S)[nH]nc12)CCC3,52*,-10,i,-60,0
Cc1ccc2c3c(cccc13)-c1ccccc1C2=O,3,90*,+,48*,0
NNC(=O)c1nc[nH]c1C(=O)Nc1ccccc1[N+](=O)[O-],1,55*,+,6,0
CCN(CC(=O)Nc1ccc(NC(C)=O)cc1)C(=O)c1c(C)nn(Cc2ccc(C)cc2)c1Cl,.,.,.,-5,.
CCc1cc(CNC(=O)CCc2nnc(CCCc3ccccc3)o2)on1,-3,0,i,12,0
COc1ccc2oc(-c3ccncc3)cc(=O)c2c1,.,.,.,40*,.
Cc1nnc(SCC(=O)NCc2ccco2)[nH]c1=O,-1,57*,+,13,2
CCNC(=S)NS(=O)(=O)c1ccc(CC)cc1,-2,-10,i,33,1
COc1ccc(OC)c2c1C(=O)c1ccccc1C2=O,4,33,+,.,1
O=C1c2ccccc2C(=O)N1Cc1ccc2c(c1)OCO2,-1,-7,i,-5,1
CS(=O)(=O)Nc1ccc(C(=O)N2CCc3ccccc3C2)cc1,0,4,i,2,2
CC(=O)C(=Cc1cc(C)n(-c2ccccc2)c1C)C(C)=O,-3,54*,+,-1,0
O=[N+]([O-])c1cc(C(F)(F)F)cc([N+](=O)[O-])c1NCCN1CCNCC1,.,5,i,7,.
CC(=O)Nc1ccc(NC(=S)NC(=O)/C=C/c2ccco2)cc1,.,74*,i,14,.
COCc1cc(C)nc(SCC(=O)Oc2ccc(Cl)cc2)c1C#N,-2,+,+,8,1
COc1ccc(C(N)CCc2ccco2)cc1 (centres undefined),-1,50*,+,-35,-1
CC(CCc1ccco1)NC(=O)c1cccc2c1C(=O)N(C1CCCCC1)C2 (centres undefined),4,-7,i,-1,1
COC(=O)[C@@H]1Cc2c([nH]c3ccccc23)C(C)(C)N1C(=O)CCl,.,0,i,-7,.
CCOC(=O)C(=O)NNc1ccc(F)cc1,31*,13,i,-3,1
COc1ccccc1-n1cc(-c2ccc([N+](=O)[O-])cc2)[nH]c1=S,0,-1,i,39*,0
C[C@H]1CN([C@@H](C)CO)C(=O)c2cccc(NC(=O)C3CC3)c2O[C@H]1CN(C)S(=O)(=O)c1ccccc1,.,.,.,4,.
C[C@H]1CCCCO[C@@H](CN(C)S(=O)(=O)c2ccc(F)cc2)[C@@H](C)CN([C@@H](C)CO)C(=O)c2cc(NC(=O)Nc3ccc4c(c3)OCO4)ccc2O1,.,.,.,-14,.
Cc1ccc(CN2C(=O)N/C(=C\c3ccc(-c4ccc(C(=O)O)cc4C)o3)C2=O)cc1,10,87*,+,3,0
Cc1ccc(S(=O)(=O)N2CCC(C(=O)OCC(=O)N3CCC(C)CC3)CC2)cc1C,.,.,.,12,.
COc1ccc(N2CCOCC2)c(NC(=O)c2cc3ccccc3o2)c1,.,-14,i,2,.
SMILES,eIF4E-4G inh,eIF4H FP inh,PABP FP inh,PABP1 MLLE inh,PERK inhibitor
Cc1ccc(NC(=O)CN(C)CC(=O)Nc2ccc(N3CCOCC3)cc2)c([N+](=O)[O-])c1,-5,2,i,-2,0
COC1=CC(=NCl)C=CC1=NCl,.,.,.,41*,.
CCCCNC(=O)Oc1cc(CCl)on1,3,-5,i,.,1
Cn1nnc(NC(=S)NC(=O)/C=C/c2ccco2)n1,-2,88*,+,30,0
NC(=O)C1CCN(c2nc(-c3ccc(Br)cc3)cs2)CC1,15,1,i,3,0
Cc1c2cc(O)c(=O)cc-2oc2cc(O)c(O)cc12,35*![fluorescence artefact?],131,i,i,1
Cc1cccc(NC(=O)CN2C(=O)S/C(=C\c3ccc(O)c([N+](=O)[O-])c3)C2=O)c1,-4,9,i,-2,0
Cc1cc(-c2cc(-c3ccc(Cl)cc3)nc(N)c2C#N)co1,16,?,+,-14,1
CC(CCc1ccccc1)NC(=O)COC(=O)c1ccccc1O (centres undefined),2,0,i,-4,1
COc1ccc(/C=C2\Oc3cc(OCC(=O)N4CCC[C@H]4CO)ccc3C2=O)c(OC)c1,.,73,+,-42,.
COc1cc(OC)c2ccc(=O)oc2c1C(CC(=O)N1CCCC1)c1ccc2c(c1)OCO2 (centres undefined),4,82*,+,6,.
O=c1[nH]ncn1-c1ccc(Br)cc1,2,-9,i,-6,2
COc1ccc(-c2csc(NC(=O)CSc3nc(C)cs3)n2)cc1,1,.,.,14,3.6*

# Compound activity deposited in PubChem by several laboratories.
